# Source: PubChem BioAssay AID485317 (Broad Institute, 2010)
# The campaign covered roughly 290,000 compounds. About 11,000 (3.8%) were called active. The entries come from a sample that favours actives as a whole. Unmarked numbers belong to inactive results.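 Rule for the calls: active = mean replicate inhibition above about 79%, with every replicate also reaching it (limit read from the data); inconclusive = only one of the two criteria met; inactive = mean below limit and not every replicate reaching it.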
# Target: FAD-linked sulfhydryl oxidase ALR (Homo sapiens) (UniProt P55789)
# Sequence (P55789 whole entry, looked up): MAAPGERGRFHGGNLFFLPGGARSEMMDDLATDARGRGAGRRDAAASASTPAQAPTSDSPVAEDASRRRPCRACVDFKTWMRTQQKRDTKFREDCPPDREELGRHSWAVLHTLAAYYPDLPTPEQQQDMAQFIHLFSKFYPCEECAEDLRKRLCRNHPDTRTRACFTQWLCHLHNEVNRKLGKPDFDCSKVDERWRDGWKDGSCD
# Experiment: inhibitors of human ALR sulfhydryl oxidase, primary screen, biochemical, H2O2 detection, HRP-luminol luminescence, single point (AID 485317)
# Conditions: purified ALR, DTT oxidation, stronger effect = higher value, concentration not given here
row,Compound,inhibition
1,CCOc1ccc(Br)cc1S(=O)(=O)Nc1ccc(S(=O)(=O)Nc2cc(C)on2)cc1,13.7%
2,CCCC[C@@H]1CN=C(N)N1CCc1cccc(F)c1,-12.6%
3,O=C(N/N=C/c1cc(Br)c(O)c([N+](=O)[O-])c1)C(O)(c1ccccc1)c1ccccc1,14%
4,CNC(=O)CN1C(=O)c2ccccc2S1(=O)=O,96.2% (active)
5,CCOc1ccc(NC(=O)c2ccc(NC(=O)CN3C(=O)C(=O)N(CC(C)C)C3=O)cc2)cc1,-8.04%
6,Cc1nc(NNC(=O)c2ccccc2)cc(-c2ccccc2)n1,90.8% (active)
7,Cc1ccc(CN2CC(C(=O)NNC(=O)Cn3ccc(C(F)(F)F)n3)CC2=O)cc1 (stereo not drawn),-1.18%
8,CCC(C)N(C(=O)CSc1nnnn1-c1ccccc1OC)C1CCS(=O)(=O)C1 (stereo not drawn),1.16%
9,COc1ccc(-c2csc(NC3OC(=O)c4ccccc43)n2)cc1 (stereo not drawn),22.4%
10,NS(=O)(=O)c1ccc(NC(=O)COC(=O)C2(c3ccc(F)cc3)CCCC2)cc1,-14.8%
11,COc1cc(OC)cc(-c2c(-c3cccs3)c3cc(-c4ccc(OC)cc4F)ccc3n2C)c1,-3.91%
12,CCC(C)N(C(=O)COC(=O)c1nc(Cl)ccc1Cl)C1CCS(=O)(=O)C1 (stereo not drawn),0.398%
13,C=CCNC(=S)NNc1ncnc2sc3c(c12)CC(C)(C)OC3,98.8% (active)
14,CN(C)C(=O)c1ccc(NC(=O)COC(=O)c2cc3c(s2)CCCCC3)cc1,-2.4%
15,Cc1ccc(Nc2ncnc3c2cnn3C)c(C)c1,-4.69%
16,O=c1cc(CCl)nc2scc(-c3ccccc3)n12,60.8%
17,Nc1ccc(-c2sc(N)nc2-c2ccccc2)cc1,99% (active)
18,C=CCNC(=O)CSc1nc2scc(-c3ccco3)c2c(=O)n1CC=C,-0.872%
19,Cc1cccc(C(=O)NNC(=O)c2cccc([N+](=O)[O-])c2)c1,2.77%
20,COc1ccccc1N1CCC(N2CCN(CC(C)(C)C)C(CCO)C2)CC1 (stereo not drawn),21.8%
21,COc1ccc(CCNC(=O)COC(=O)c2cnc(Cl)c(Cl)c2)cc1,-2.44%
22,CC1(c2ccccc2)NC(=O)N(CC(=O)Nc2cc(Cl)ccc2N2CCOCC2)C1=O (stereo not drawn),13.2%

row,Compound,inhibition
1,COc1ccc(-c2nc(SCC(=O)N3CCCC3)n[nH]2)cc1,-0.237%
2,C[C@@H]1CN([C@H](C)CO)C(=O)c2cc(NC(=O)NC3CCCCC3)ccc2O[C@H]1CN(C)S(C)(=O)=O,0.076%
3,CC1CCN(C(=O)/C(=C\c2ccccc2)NC(=O)c2ccccc2)CC1,8.11%
4,CN1CCN(S(=O)(=O)c2ccc(Nc3ccc(F)cc3)nc2)CC1,-2.65%
5,CC1CCCCC1NC(=O)/C(C#N)=C/C=C/c1ccccc1[N+](=O)[O-] (stereo not drawn),97.6% (active)
6,CCCCn1c(N)c(N(CCC(C)C)C(=O)c2ccc(COc3ccccc3)o2)c(=O)[nH]c1=O,0.673%
7,CC(=O)Nc1ccc(C(=O)CSc2nc3ccc(C)cc3[nH]2)cc1,97.9% (active)
8,Cc1cc(C)cc(N)c1,8.46%
9,Cc1cccc(-c2oc3ccc(-c4ccc5c(c4)OCO5)cc3c2C#Cc2cncn2C)c1,-9.37%
10,CCOC(=O)NN1C(=O)c2ccccc2NC1c1cccc(O)c1 (stereo not drawn),-18.3%
11,CCN1C(=O)[C@H]2[C@@H](c3ccc(-c4ccc(F)cc4)cc3)N[C@@](Cc3ccccc3)(C(=O)OC)[C@H]2C1=O,-2.13%
12,O=C(CSc1nnc(-c2ccncc2)o1)Nc1cccc(Cl)c1,6.76%
13,Cc1ccc(-c2nnc(Nc3ccc(C(=O)N(C)C)cc3)c3ccccc23)cc1S(N)(=O)=O,-2.47%
14,CCCCn1c(N)c(N(CC(C)C)C(=O)C2CSC3(C)CCC(=O)N23)c(=O)[nH]c1=O (stereo not drawn),-0.99%
15,O=C(Nc1ccon1)c1nc[nH]c1C(=O)NCc1ccccc1,-9.59%
16,C[C@@H]1CN([C@@H](C)CO)C(=O)c2cc(NC(=O)C3CC3)ccc2O[C@H]1CN(C)C,1.71%
17,COc1cc(C(=O)Nc2ncccc2C)ccc1OCC(=O)N1CCOCC1,-1.3%
18,Cc1ccc2nc(-c3cccc(Br)c3)cc(C(=O)Nn3cnnc3)c2c1,1.88%
19,CCOC(=O)c1c(C)oc2cc(Sc3ccccc3)c(O)c(O)c12,-12.1%
20,C=CC[C@@H](CC(=O)N[C@@H](CO)Cc1ccccc1)C(=O)N[C@H](COC(=O)[C@H](CC=C)CC(=O)OC(C)(C)C)Cc1ccccc1,0.393%
21,O=C(COC(=O)Cc1ccccc1F)NNC(=O)c1ccc(Cl)cc1,0.881%
22,CCOC(=O)Cc1csc(NC(=O)COc2ccc3c(C)cc(=O)oc3c2)n1,-3.23%

row,Compound,inhibition
1,Cc1ccc(OCc2nc3ccccc3n2C)cc1,-6.95%
2,Cc1ccc(C(=O)NC2CCCC(C)C2C)cc1S(=O)(=O)N1CCCCC1 (stereo not drawn),-6.06%
3,Cc1nc2ccccc2n1CC(=O)N/N=C/c1cccnc1,-8.97%
4,CCN1C(=O)[C@H]2[C@@H](c3ccc(-c4ccc(OC)cc4)cc3)N[C@@](Cc3ccccc3)(C(=O)OC)[C@H]2C1=O,3.62%
5,CCOC(=O)c1c(NC(=O)C(C)Sc2c[nH]c3ccccc23)sc2c1CCC2 (stereo not drawn),94.5% (active)
6,Cc1cc(NC(=O)COC(=O)COc2ccc(Cl)cc2C)c([N+](=O)[O-])cc1C,89.5% (active)
7,O=c1c2ccccc2ccc2ccc(P(=O)(O)O)cc12,-13.1%
8,O=C1N[C@@H](c2ccccc2)COC(=O)[C@H](Cc2ccc(F)cc2)C/C=C\C[C@@H]1CC(=O)N(CCO)Cc1ccccc1,-1.44%
9,C=CCn1c(SCC(=O)NCCCO)nc2sc3c(c2c1=O)CCC3,-4.11%
10,CCc1nnc(NS(=O)(=O)c2ccc(NC(=O)c3cccc(OC(F)(F)C(F)F)c3)cc2)s1,88.3% (active)
11,CCCCn1c(N)c(N(CCOC)C(=O)c2cccc(S(=O)(=O)N3CCCCC3)c2)c(=O)[nH]c1=O,-6.18%
12,CCCCNc1c(-c2ccc(OC)c(Sc3ccc(OC)cc3)c2)nc2ccc(Cl)cn12,-8.2%
13,CCCn1nc(C(=O)NNC(=O)CCOc2ccccc2OCC)c2ccccc2c1=O,16.7%
14,COc1ccc(NC(=O)CN(C)C(=O)c2ccc(NC3CC3)c([N+](=O)[O-])c2)cc1,9.73%
15,CC1CN(C(=O)c2cc(COc3c(F)cccc3F)on2)CCN1C (stereo not drawn),-3.41%
16,N#Cc1c(-c2ccccc2)nc(SCc2ccc([N+](=O)[O-])cc2)[nH]c1=O,99.5% (active)
17,C[C@H]1CCC(=O)N([C@H](CSc2ccccc2)Cc2ccccc2)CC1,-5.54%
18,CC(C)(C)Oc1ccccc1Nc1nc(NCCO)nc(N2CCCC2)n1,6.57%
19,COc1ccc(NC(C)=O)cc1NC(=O)CN1CCN(c2ccccn2)CC1,-9.42%
20,COc1ccc(N2CCN(C(=O)CNC(=O)c3ccc(Br)o3)CC2)cc1,94% (active)
21,CC(OC(=O)c1ccc2noc(-c3ccccc3)c2c1)C(N)=O (stereo not drawn),2.68%
22,CC1CCN(C(=O)c2cccc(S(=O)(=O)N3CCCc4ccccc43)c2)CC1,-15.4%

row,Compound,inhibition
1,COc1ccc2[nH]c(C(=O)N3CCN(C)CC3)c(C)c2c1,-19.3%
2,COc1ccc(-c2c(-c3cc(OC)cc(OC)c3)n(C)c3ccc(-c4ccn[nH]4)cc23)cc1,-7.81%
3,COc1ccc(OC)c(S(=O)(=O)Nc2c(C)nn(C)c2C)c1,-0.73%
4,COc1ccc(C(=O)NC(=S)NC2CCCCC2)cc1,3.44%
5,CCN(CC(=O)Nc1ccccc1C(F)(F)F)C(=O)CSCc1c(C)noc1C,6.19%
6,Cc1ccc(-n2ncc3c(Nc4cccc(C(=O)O)c4)ncnc32)cc1,94% (active)
7,O=[N+]([O-])c1ccccc1/C=C/CN1CCC(O)CC1,-20.9%
8,O=C(O)Cc1ccc(NCc2ccccc2Cl)cc1,97.2% (active)
9,CC(C)Cn1c(SCC(=O)Nc2ccc(Cl)cc2F)nc(O)cc1=O,98.5% (active)
10,Cc1ccc(S(=O)(=O)NCCC(=O)NC2CCN(Cc3ccccc3)CC2)cc1,6.19%
11,COc1cc(Cl)c(C)cc1NC(=O)CSc1nnc(-c2ccco2)n1CC(C)C,2.64%
12,Cc1ccc(Nc2ccc(C(N)=O)cc2[N+](=O)[O-])cc1,-3.97%
13,CN1c2ccc([N+](=O)[O-])cc2C(C)(C)C12C=Cc1cc(C(=O)O)ccc1O2 (stereo not drawn),97.9% (active)
14,O=C(CN1C2=NCCN2c2ccccc21)c1cccs1,17.3%
15,COc1cc(-c2n[nH]c(=S)n2Cc2ccccc2)cc(OC)c1OC,68.8%
16,Cc1cc(C)cc(OCC(=O)O/N=C(\N)Cc2ccc([N+](=O)[O-])cc2)c1,98.4% (active)
17,CC[C@@]12C(=O)N(c3ccccc3)C(=O)N1[C@H](c1ccc(Br)cc1)[C@@H]1C(=O)N(C(C)(C)C)C(=O)[C@@H]12,-9.54%
18,Cc1ccc(S(=O)(=O)Nc2nc(C)cc(N/N=C/c3ccc(O)cc3)n2)cc1,98.5% (active)
19,Fc1ccc(NC(=S)N2CCc3[nH]c4ccccc4c3C2)cc1,3.4%
20,Cc1ccc(Cl)c(OCC(=O)N(C)CC(=O)Nc2ccc(N3CCOCC3)cc2)c1,52.9%
21,CC1CCCCN1C(=S)NCc1ccccc1 (stereo not drawn),-1.5%
22,COc1ccc(S(=O)(=O)Nc2cc(C)on2)cc1NC(C)=O,-7.72%
